Source: PubChem BioAssay
ATXN2 expr inh = Primary qHTS for Inhibitors of ATXN expression | HEK-293 ATXN2-luciferase reporter, luminescence, 24 h | Potency, µM (series often up to 57 µM), hits mostly inhibitors | 360,000 tested, 0.72% active | AID 1745845, 2022; note: nearly all actives have a fitted effect of over 55% in size
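qHTS (up to 57 uM final) was run with 24 h compound exposure of reporter cells at 37 °C. Each well was multiplexed: SteadyGlo luminescence measured ATXN2-luciferase expression after a fluorogenic Gly-Phe-AFC viability readout (25 uM final).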
ATXN viability = Viability Counterscreen for Primary qHTS for Inhibitors of ATXN expression; Potency, µM (doses to about 56.7 µM), hits mostly cytotoxic; AID 651635, 2014; 400,000 tested, 0.49% active; S2 cells (HEK-293 line with an ATXN2-luciferase reporter) viability, CellTiter-Fluor protease fluorescence, 24 h; note: nearly all actives have a fitted effect of over 40% in size
HepG2 tox = qHTS for Inhibitors of TGF-b: Cytotox Counterscreen; HepG2 CAGA-GFP viability, ATP luminescence, 18 h; Potency, µM (doses to about 46.1 µM), usual class: cytotoxic; 410,000 tested, 0.76% active
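HepG2 CAGA-GFP cells (1000/well, DMEM with 1% FBS) received compound, then TGF-beta at 500 pg/mL final, and were incubated 18 hours at 37 degrees C. Viability was read by CellTiter-Glo luminescence. Media-only wells were set as complete cell-killing and DMSO as no toxicity.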
ALOX12 inh = Primary qHTS assay for inhibitors of human arachidonate 12S-lipoxygenase (ALOX12): Round 2; AID 1671190, 2021; Potency, µM (doses to about 108 µM), usual class: inhibitors; 580,000 tested, 1.1% active; Polyunsaturated fatty acid lipoxygenase ALOX12 (Homo sapiens), P18054; purified 12hLO, xylenol orange hydroperoxide absorbance
Target sequence (P18054 whole entry, looked up): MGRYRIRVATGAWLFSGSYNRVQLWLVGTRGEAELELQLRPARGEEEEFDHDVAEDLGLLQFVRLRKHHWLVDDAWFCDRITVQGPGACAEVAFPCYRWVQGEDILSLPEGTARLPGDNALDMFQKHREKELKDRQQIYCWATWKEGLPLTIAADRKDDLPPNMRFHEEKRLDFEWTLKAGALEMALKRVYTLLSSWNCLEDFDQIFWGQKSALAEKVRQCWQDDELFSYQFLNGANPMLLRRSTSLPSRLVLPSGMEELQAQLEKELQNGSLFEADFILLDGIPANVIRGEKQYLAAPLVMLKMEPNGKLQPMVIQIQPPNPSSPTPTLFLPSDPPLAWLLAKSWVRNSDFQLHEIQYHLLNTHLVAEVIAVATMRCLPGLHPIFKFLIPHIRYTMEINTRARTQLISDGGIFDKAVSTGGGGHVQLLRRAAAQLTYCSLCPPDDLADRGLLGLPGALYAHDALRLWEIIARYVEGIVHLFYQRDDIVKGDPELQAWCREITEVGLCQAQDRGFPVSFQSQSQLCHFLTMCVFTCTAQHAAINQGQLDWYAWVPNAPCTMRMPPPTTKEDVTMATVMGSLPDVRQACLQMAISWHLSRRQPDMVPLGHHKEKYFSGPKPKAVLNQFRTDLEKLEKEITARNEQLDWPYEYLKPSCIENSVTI
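Purified human 12hLO (150 nM final) in 25 mM Hepes, 0.01% Triton X-100, pH 7.0 was preincubated 15 min at room temperature with compound. Then 40 uM arachidonic acid was added, 30 min. Hydroperoxide was read by Fe-XO absorbance ratio 573/405 nm.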
TGFb SMAD3 inh = qHTS for Inhibitors of TGF-b; 410,000 tested, 1.2% active; Potency, µM (highest dose often 46.1 µM), usual class: inhibitors; AID 588855, 2011; HepG2 CAGA-GFP TGF-b/SMAD3 reporter, GFP fluorescence, 18 h; TGF-beta stimulated, 500 pg/mL final; note: nearly all actives have a fitted effect of over 65% in size
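Inhibition was scored as loss of TGF-beta-induced (500 pg/mL final, 18 hours, 37 degrees C) GFP in HEPG2 cells carrying a CAGA-GFP reporter, in DMEM with 1% FBS. Well GFP was summed per cell; Activity was normalised to unstimulated and stimulated DMSO wells, then concentration-response fitting.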
A number is an active result; - = inactive; ? = inconclusive; . = not tested or not shown; ! = not confirmed by another sample; [ ] = another dose, or the depositor's remark. An excerpt weighted towards active compounds, which were near 2.7% of everything screened. Calls come from the whole dose curve; as a rule, active = well fitted curve in the direction sought with a large enough effect; inconclusive = small, poorly fitted or top-dose-only effect, or another doubt; inactive = no such curve, though single readings can be large; an effect the other way counts as inactive or inconclusive.

SMILES | ATXN2 expr inh | ATXN viability | HepG2 tox | ALOX12 inh | TGFb SMAD3 inh
COc1cc(OC)cc(C2=Cc3ccc(OC)cc3C(CC(C)=O)N2c2ccc(-c3cncnc3)cc2)c1 (stereo not given) | - | - | . | - | .
COc1ccc(/C=C/c2cc(C(=O)O)c3ccccc3n2)cc1OC | . | . | . | 18µM | .
O=C(CSc1ccc(Cl)cc1)c1cc2ccccc2oc1=O | . | . | . | 7.1µM | .
Cc1cc(Nc2cccc(C(F)(F)F)c2)nc2ccc(NC(=O)Cc3ccc(Cl)cc3)cc12 | 20µM | - | 10µM | - | ?
O=C1CCCN1CCCNC(=S)Nc1ccccc1 | - | - | - | 28µM | -
O=C(CCSc1ccccc1)OCn1nnc2ccccc2c1=O | - | - | - | - | 4µM
O=C(CSc1nc(=O)n(Cc2cccnc2)c2c1CCC2)N1CCCCC1 | . | . | . | - | .
O=C(NCC1(COc2cnccn2)C[C@@H](O)[C@@H](O)C1)Nc1cccnc1 (stereo not given in full) | . | . | . | 25.1µM | .
C=CCn1c(=O)/c(=C\c2ccccn2)s/c1=C(/C#N)C(=O)NCC1CCCO1 (stereo not given) | - | . | - | - | -
CNc1nc(-c2ccccc2Cl)nc2ccccc12 | . | . | . | - | .
CCOc1ccc(C(=O)N2CCN(c3cc(-c4ccc(Cl)cc4)[nH]n3)CC2)cc1OCC | . | . | . | - | .
Cc1nc2cccnc2n1CC1CCCN(S(=O)(=O)Cc2ccc(Cl)cc2)C1 (stereo not given) | . | . | . | - | .
Cc1ccc(Cn2ncc(Cl)c(Cl)c2=O)cc1 | ? | . | - | - | ?
O/N=C(/c1ccc(F)cc1)c1ccc(O)cc1O | . | . | . | - | .
CCOc1ccc(-c2nc(CSCC(=O)NCCCN3CCOCC3)c(C)o2)cc1 | . | . | . | - | .
S=C1NC2=C(CCC/C2=C\c2ccc(Cl)cc2)C(c2ccc(Cl)cc2)N1 (stereo not given) | - | - | - | 25µM | 18µM
Cn1c(CCC(=O)Nc2cc(S(C)(=O)=O)ccc2Cl)nc2cc(S(=O)(=O)N3CCOCC3)ccc21 | - | ? | - | 45µM | -
CN(C)CCCN(C(=O)c1ccc([N+](=O)[O-])s1)c1nc2cc3c(cc2s1)OCCO3 | - | ? | - | - | ?
ON=C1c2ccccc2-c2ccc(Br)cc21 | - | - | - | - | -
CN(C(=O)CSc1n[nH]c(-c2cccs2)n1)C1CCS(=O)(=O)C1 (stereo not given) | - | - | 11µM | - | -
N#Cc1cccc(OCC(=O)Nc2ccccc2)c1 | . | . | . | - | .
COc1ccccc1N1C(=O)C=C(Sc2nc(C)cc(C)n2)C1=O | - | - | 11µM | 10µM | 11µM
O=C1NC2(CCN(S(=O)(=O)c3cccs3)CC2)Oc2ccccc21 | . | . | . | - | .
O=c1c(Cl)c(N/N=C/c2ccc(Cl)cc2)cnn1-c1ccccc1 | . | ? | 14.1µM | ? | ?
O=C(Oc1ccc(Cl)c2cccnc12)c1cccc([N+](=O)[O-])c1 | - | - | - | - | 14µM
SMILES | ATXN2 expr inh | ATXN viability | HepG2 tox | ALOX12 inh | TGFb SMAD3 inh
CCCCc1cc(=O)oc2cc(OCC(=O)NCc3ccncc3)ccc12 | . | . | . | - | .
Cc1ccc(-c2csc(=Nc3ccccc3)n2CCCO)cc1 | ? | ? | - | 45µM | 7.1µM
CCn1cc(CN2CCCN(S(C)(=O)=O)C(c3ccccc3)CC(=O)NCC2)c(C)n1 (stereo not given) | . | . | . | - | .
C/C(CCc1oc2ccc(Br)cc2c1-c1ccc(C)o1)=N\O | . | . | . | 11µM | .
COc1ccc(NC(=O)C2(C)CCN2Cc2csc3ccccc23)cc1OC (stereo not given) | ? | ? | - | - | -
CN(C)CCCNC(=O)C[C@H]1C[C@H](C(=O)N2CCCCC2)[C@@]2(CCc3ccccc3)c3[nH]c4cc(-c5ccco5)ccc4c3CCN2C1=O | ? | 28µM | 14µM | ? | ?
CC(C)(C)NC(=O)C(c1ccc(-c2ccccc2)cc1)n1c(=O)c(-c2ccco2)nc2ccccc21 (stereo not given) | . | . | . | 39.8µM | .
Cc1ccc(S(=O)(=O)c2nc(-c3ccc(F)cc3)oc2N2CCN(c3ccccc3)CC2)cc1 | . | . | - | - | -
O=C(N[C@H]1CO[C@H]2[C@@H]1OC[C@@H]2n1nnnc1-c1ccc2c(c1)OCO2)c1ccccc1 | . | . | . | - | .
CCNC(=O)NC(=O)C(C)OC(=O)CSc1ccc(Br)cc1 (stereo not given) | . | . | . | - | .
Clc1ccc(-c2nnc3n2CCN(Cc2ccsc2)C3)cc1 | . | . | . | -[6.33 µM] | .
CC(C)C1C(=O)N(Cc2cn(Cc3ccco3)nn2)CCS(=O)(=O)N1Cc1ccc(-c2cccc(N(C)C)c2)cc1 (stereo not given) | - | ? | - | - | -
